# Test results: PubChem BioAssay (EPA / NIEHS)
# Results filed as inconclusive are left out. Activity calls are given as the source filed them. Rule for the calls: active = hit-call score of the fitted dose curve at least 0.9, where 1 is the maximum; inconclusive = response in the unintended direction; inactive = score below 0.9.
# Assay: TOX21_PR_BLA_Followup_Antagonist_viability: Viability Assessment in the Tox21 HEK293 Progesterone Receptor (PR) Antagonism Beta-lactamase Follow-Up Assay (AID 2283936);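 note: hits lower the luminescence signal meaning cytotoxicity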
# Protocol: TOX21_PR_BLA_Followup is a secondary assay for specificity for the TOX21_PR_BLA_Agonist assay. To differentiate true PR agonists from cytotoxic substances, this follow up assay is multiplexed with a cell viability assay. The compounds were also tested for auto fluorescence that may interfere with the biological target readout resulting in potential false positives and/or negatives. To identify the compounds that stimulate PR signaling, a PR-UAS-bla GripTite cell line i.e. PR-UAS-bla HEK293T (Invitrogen, Carlsbad, CA, USA) containing a beta-lactamase reporter gene under the control of an UAS response element was used to screen Tox21 10K compound library. The cytotoxicity of the Tox21 compound library against the PR-bla cell line was tested in parallel by measuring the cell viability using CellTiter-Glo assay in the same wells. TOX21_PR_BLA_Followup_Antagonist_viability is a component of the TOX21_PR_BLA_Followup_Antagonist assay. This component measures cell viability using the CellTiter-Glo Luciferase-coupled ATP quantitation.TOX21_PR_BLA_Followup_Antagonist_viability used a type of viability reporter where loss-of-signal activity can be used to understand changes in the cell viability. Furthermore, this assay endpoint can be referred to as a secondary readout, because this assay has produced multiple assay endpoints where this one serves a viability function. To generalize the intended target to other relatable targets, this assay endpoint is annotated to the cell cycle intended target family, where the subfamily is cytotoxicity.
# Assay Protocol: PR-UAS-bla HEK293T cells were dispensed at 3,000 cells/4 uL of assay medium containing 2% charcoal stripped FBS per well into black wall/clear-bottom 1536-well plates using a Multidrop Combi (ThermoFisher Scientific, Waltham, MA) dispenser. After the assay plates were incubated at a 37C and 5% CO2 for 4 hr, 23 nL of compounds dissolved in DMSO, positive controls or DMSO only was transferred to the assay plate by a Pintool station (Kalypsys, San Diego, CA), followed by addition of 1 uL of R5020 in assay medium using a Flying Reagent Dispenser (FRD, Aurora Discovery, San Diego, CA). The plates were incubated at 37C and 5% CO2 for 16 hr. Then 1 uL of LiveBLAzer B/G FRET substrate was added using a Flying Reagent Dispenser, the plates were incubated at room temperature for 2 hours, and fluorescence intensity was measured by an Envision plate reader (PerkinElmer, Shelton, CT). For cell viability readout that measures cytotoxicity, 4 uL/well of CellTiter-Glo reagent was added into the assay plates using a FRD. After 30 min incubation at room temperature, the luminescence intensity in the plates was measured using a ViewLux (PerkinElmer) plate reader.
SMILES,outcome,AC50
CC(=O)[C@H]1[C@H](C#N)C[C@H]2[C@@H]3CC=C4C[C@@H](O)CC[C@]4(C)[C@H]3CC[C@@]21C,inactive,–
CCOC(=O)c1ccccc1C(=C1C=C(Br)C(=O)C(Br)=C1)c1cc(Br)c(O)c(Br)c1,inactive,–
C[C@]12C=CC(=O)C=C1CC[C@@H]1[C@@H]2[C@@H](O)C[C@@]2(C)[C@H]1CC[C@]2(O)C(=O)CO,inactive,–
CCC(=O)Oc1ccc(/C(CC)=C(\CC)c2ccc(OC(=O)CC)cc2)cc1,inactive,–
C#CC1(O)CC[C@H]2[C@@H]3CCC4=CCCC[C@@H]4[C@H]3CC[C@@]21C (stereo not given in full),inactive,–
CC(C)(c1cc(Br)c(OCCO)c(Br)c1)c1cc(Br)c(OCCO)c(Br)c1,–,54 µM (active)
C[C@]12CCC(=O)C=C1CC[C@@H]1[C@@H]2C(=O)C[C@@]2(C)[C@H]1CC[C@]2(O)C(=O)CO,inactive,–
Nc1ccc(-c2ccc(F)cc2)cc1,inactive,–
COc1ccc(C(Cl)=C(c2ccc(OC)cc2)c2ccc(OC)cc2)cc1,inactive,–
Cc1ccc(C(C)c2ccc(C)c(C)c2)cc1C,inactive,–
